{
  "source": "PubChem BioAssay AID463193",
  "about": "(University of Pittsburgh Molecular Library Screening Center, 2010)",
  "note": "The campaign covered roughly 190,000 compounds. About 1,900 (1%) were called active.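 The calls were made as follows: active = percentage of spot-positive cells more than 3 SD above its plate mean, without a fluorescence outlier flag or 80% toxicity; inconclusive = no clear call, values can overlap the other calls; inactive = the rest.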 Only a selection was taken, and actives are over-represented in it overall.",
  "data": [
    {"experiment": "autophagy modulators in MEF cells, primary screen, imaging, high-content, MEF GFP-LC3 (AID 463193);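 as to % cells with GFP-LC3 spots: spot-positive cell cutoff set from DMSO-treated cells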;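 as to toxicity: cell loss after 18 h compound exposure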", "conditions": "MEF GFP-LC3 puncta imaging, at 10 µM; % cells with GFP-LC3 spots: stronger effect = higher value; toxicity: measured here: cell loss, nuclei count", "units": {"toxicity": "%"}, "values": [
      {"molecule": "O=C(Nc1nc2ccc([N+](=O)[O-])cc2s1)c1ccc(S(=O)(=O)N2CCCc3ccccc32)cc1", "% cells with GFP-LC3 spots": "16.8% (inactive)", "toxicity": 25.4},
      {"molecule": "CCNC(=S)N(CCc1c(C)[nH]c2ccc(C)cc12)Cc1ccco1", "% cells with GFP-LC3 spots": "19.1% (active)", "toxicity": 0.117},
      {"molecule": "COc1ccccc1C(c1nnnn1CC1CCCO1)N1CCN(c2ccccc2)CC1", "note": "(stereo unspecified)", "% cells with GFP-LC3 spots": "0.609% (inactive)", "toxicity": -7.4},
      {"molecule": "CCOC(=O)N1CCN(C(=O)c2ccccc2N(Cc2ccccc2)S(=O)(=O)c2ccc(OC)cc2)CC1", "% cells with GFP-LC3 spots": "19.1% (inactive)", "toxicity": 5.8},
      {"molecule": "CCN1/C(=C/c2ccc3ccc(C)cc3[n+]2CC)Sc2ccccc21", "% cells with GFP-LC3 spots": "42.4% (active)", "toxicity": 14.3},
      {"molecule": "CC(C)[C@H](NC(=O)c1ccc(F)cc1)C(=O)OCC(=O)NC(=O)c1cccn1C", "% cells with GFP-LC3 spots": "10.6% (inactive)", "toxicity": -0.516},
      {"molecule": "Cc1ccc(NC(=O)c2ccccn2)cc1S(=O)(=O)N1CCOCC1", "% cells with GFP-LC3 spots": "7.19% (inactive)", "toxicity": 21.1},
      {"molecule": "Cc1ccc(-c2nnc(-c3ccc(NC(=O)c4cccs4)cc3)o2)cc1", "% cells with GFP-LC3 spots": "9.58% (inactive)", "toxicity": -19.8},
      {"molecule": "O=C(O)CSCC(=O)Nc1cccc(C(F)(F)F)c1", "% cells with GFP-LC3 spots": "6.64% (inactive)", "toxicity": 0},
      {"molecule": "O=C(Nc1ccc2oc(-c3ccc4ccccc4c3)nc2c1)c1cccs1", "% cells with GFP-LC3 spots": "3.28% (active)", "toxicity": -13.1},
      {"molecule": "COc1cc(/C=C/C2=CC(C)(C)NC(=S)N2)cc(OC)c1OC", "% cells with GFP-LC3 spots": "1.56% (inactive)", "toxicity": 6.84},
      {"molecule": "CC1=NN(C(=O)CCc2ccccc2O)C(O)(C(F)(F)F)C1", "note": "(stereo unspecified)", "% cells with GFP-LC3 spots": "3.31% (inactive)", "toxicity": -3.6},
      {"molecule": "COc1cc(OC)c(C(=O)Nc2ccccc2-c2ccccc2)cc1OC", "% cells with GFP-LC3 spots": "7.38% (inactive)", "toxicity": -2.46},
      {"molecule": "Cc1nc2ccccc2cc1O", "% cells with GFP-LC3 spots": "1.86% (inactive)", "toxicity": -9.74},
      {"molecule": "COc1ccc(-c2csc(Nc3ccc(O)cc3)n2)cc1", "% cells with GFP-LC3 spots": "16.2% (active)", "toxicity": 17.3},
      {"molecule": "Cc1cc([N+](=O)[O-])nn1Cc1ccc(F)cc1", "% cells with GFP-LC3 spots": "11.8% (inactive)", "toxicity": 3.65},
      {"molecule": "CCOc1cc(NC(=O)c2ccccn2)c(OCC)cc1NC(=O)c1ccc(OC)cc1", "% cells with GFP-LC3 spots": "2.17% (inactive)", "toxicity": 23.7},
      {"molecule": "O=C(COc1ccc(Cl)cc1)N1CCN(c2cccc(C(F)(F)F)c2)CC1", "% cells with GFP-LC3 spots": "9.65% (inactive)", "toxicity": -3.29},
      {"molecule": "C/C(Cc1ccccc1)=N\\NC(=O)CNC(=O)c1cccc(Br)c1", "% cells with GFP-LC3 spots": "6.35% (inactive)", "toxicity": 7.09},
      {"molecule": "CCN1CCN(CC(=O)Nc2sc3c(c2C#N)CCC3)CC1", "% cells with GFP-LC3 spots": "2.15% (inactive)", "toxicity": 4.77},
      {"molecule": "C/C(=N/Nc1ccc(Cl)cc1)c1cnnc(-c2ccccc2)n1", "% cells with GFP-LC3 spots": "45.6% (active)", "toxicity": -1.98},
      {"molecule": "COc1ccc(N=Cc2c(O)[nH]c3ccccc23)cc1OC", "% cells with GFP-LC3 spots": "20.4% (inactive)", "toxicity": 0.85},
      {"molecule": "CCC(C)(C)NC(=O)C(c1ccccn1)N(C(=O)c1csnn1)c1ccccc1", "note": "(stereo unspecified)", "% cells with GFP-LC3 spots": "3.17% (inactive)", "toxicity": 14.8},
      {"molecule": "CC(=O)c1cc(NC(=O)c2ccccc2)c(=O)oc1/C=C/N(C)C", "% cells with GFP-LC3 spots": "2.32% (inactive)", "toxicity": 8.72},
      {"molecule": "COC(=O)c1ccc(C(=O)Nc2cc(Cl)ccc2Cl)cc1NC(=O)c1ccccc1C", "% cells with GFP-LC3 spots": "29.3% (active)", "toxicity": -19.2},
      {"molecule": "O=C(NCCOc1ccccc1F)Nc1ccc(Br)cc1", "% cells with GFP-LC3 spots": "8.91% (inactive)", "toxicity": 10.2},
      {"molecule": "Cc1cc(C(=O)N/N=C/c2ccc(O)c([N+](=O)[O-])c2)c(C)n1-c1ccc(F)cc1", "% cells with GFP-LC3 spots": "6.11% (inactive)", "toxicity": 2.16},
      {"molecule": "c1cc(-n2cnnn2)ccc1NC1=NCCC1", "% cells with GFP-LC3 spots": "12.1% (active)", "toxicity": -6.55},
      {"molecule": "CCC1=C(C(=O)OC)C(c2cc(OC)ccc2OC)C(C#N)=C(N)O1", "note": "(stereo unspecified)", "% cells with GFP-LC3 spots": "2.22% (inactive)", "toxicity": -10.7},
      {"molecule": "COc1cccc(CN(C)CC(=O)Nc2sc3c(c2C#N)CCC3)c1", "% cells with GFP-LC3 spots": "6.72% (inactive)", "toxicity": -31.4},
      {"molecule": "Cc1nn(CC(=O)Nc2ccc(N(C)C)cc2)c(C)c1[N+](=O)[O-]", "% cells with GFP-LC3 spots": "8.73% (inactive)", "toxicity": -12.8},
      {"molecule": "O=C1CCC(=O)N1c1ccc(NCCc2ccccc2F)c([N+](=O)[O-])c1", "% cells with GFP-LC3 spots": "1.23% (inactive)", "toxicity": 31.5},
      {"molecule": "Cc1cc(C)n(-c2cc(Oc3ccccc3)ncn2)n1", "% cells with GFP-LC3 spots": "4.54% (inactive)", "toxicity": -5.5},
      {"molecule": "CCCC(=O)NC(=S)Nc1ccc(CN2CCOCC2)cc1", "% cells with GFP-LC3 spots": "10.3% (inactive)", "toxicity": -3.3},
      {"molecule": "N#Cc1c(-c2ccc(F)cc2)cc(C2CC2)nc1SCC(=O)c1cccs1", "% cells with GFP-LC3 spots": "86.4% (active)", "toxicity": -1.55},
      {"molecule": "COc1ccc(C(=O)NC(=S)Nc2ccc(N3CCCC3)cc2)cc1OC", "% cells with GFP-LC3 spots": "2.21% (inactive)", "toxicity": 8.63},
      {"molecule": "Cc1cc2c(C)nc(N/N=C/c3ccccc3)nc2o1", "% cells with GFP-LC3 spots": "16.3% (inactive)", "toxicity": 2.3},
      {"molecule": "CC(=O)NC1=NN(C(C)=O)C(C)(c2ccc(Cl)s2)S1", "note": "(stereo unspecified)", "% cells with GFP-LC3 spots": "21.9% (active)", "toxicity": 54.1},
      {"molecule": "Cn1c(-c2ccc(F)cc2)cnc1SCC(=O)NNC(=O)Cc1ccccc1", "% cells with GFP-LC3 spots": "2.62% (inactive)", "toxicity": -10.5},
      {"molecule": "CC1(C)CCCC2=C1CC1C(=O)N(c3ccccc3)C(=O)C1C2", "note": "(stereo unspecified)", "% cells with GFP-LC3 spots": "3.25% (inactive)", "toxicity": 1.28},
      {"molecule": "COc1ccc(N2CCN(c3ccc([N+](=O)[O-])nc3)CC2)cc1", "% cells with GFP-LC3 spots": "7.77% (inactive)", "toxicity": 4.08},
      {"molecule": "COc1ccc(Nc2ncc(F)c(N3CCOCC3)n2)cc1", "% cells with GFP-LC3 spots": "7.22% (inactive)", "toxicity": 8.68},
      {"molecule": "O=C(Cn1cc2c(n1)CCCCC2)NCCN1CCOCC1", "% cells with GFP-LC3 spots": "5.99% (inactive)", "toxicity": -2.07}
    ]}
  ]
}
